An excerpt weighted towards active compounds, which were near 1.8% of everything screened.
CtBP-E1A blk = blocks the CtBP interaction with E1A; AlphaScreen GST-E1A/His-CtBP binding, 1536-well; stronger effect = lower value; 340,000 compounds, 0.49% hits; activity change, % (no concentration beside the values)
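GST-E1A and His-tagged CtBP (125 nM each as 5X stock) were preincubated with pin-transferred compound for 2 h at 37 °C in the dark, then glutathione donor and nickel acceptor beads were added for 1 h before AlphaScreen reading.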
pAkt inh = blocks phosphorylation of Akt; 360,000 compounds, 0.32% hits; Neuro2A IGF-stimulated pAkt S473 HTRF, 20 min; stronger effect = lower value; activity change, % for hits at 50 µM; in the data active means activity change below about -80%; inconclusive means mostly about -51% to -80%
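Neuro2A cells in DMEM with 0.5% FBS, overnight at 37 deg C, given compound at single 50 µM final, then IGF (6 nM final) for 20 min at 37 deg C. Lysed; phospho-Akt Ser473 by HTRF after 24 h, 665/615 ratio.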
PI4K2A inh = PI4K2A (human) kinase inhibition; Q9BTU6; purified PI4K2A, ADP-Glo luminescence, 1 h; stronger effect = lower value; activity change, negative = inhibition, % at 76.9 µM; 420,000 compounds, 0.13% hits; in the data active means activity change below about -50%; inconclusive means mostly about -30% to -49%
Target sequence (Q9BTU6 whole entry, looked up): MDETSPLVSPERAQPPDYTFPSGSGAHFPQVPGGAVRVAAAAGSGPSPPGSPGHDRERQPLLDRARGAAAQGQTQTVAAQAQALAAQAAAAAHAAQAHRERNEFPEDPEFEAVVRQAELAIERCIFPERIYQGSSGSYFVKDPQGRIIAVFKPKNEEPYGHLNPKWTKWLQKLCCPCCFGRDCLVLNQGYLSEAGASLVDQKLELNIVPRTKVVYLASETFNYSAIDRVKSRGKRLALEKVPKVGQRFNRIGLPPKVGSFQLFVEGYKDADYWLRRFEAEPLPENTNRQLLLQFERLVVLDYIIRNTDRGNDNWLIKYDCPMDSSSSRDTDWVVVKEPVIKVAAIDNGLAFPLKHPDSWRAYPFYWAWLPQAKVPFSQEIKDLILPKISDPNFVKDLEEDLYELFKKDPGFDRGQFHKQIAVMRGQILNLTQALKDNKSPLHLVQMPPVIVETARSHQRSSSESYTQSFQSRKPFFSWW
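ADP-Glo luminescence measured ADP generated by PI4K2A enzyme (4 ug/mL before mixing) with 1.2 mM PI substrate (pre-mix) and 300 microM ATP (pre-mix). Tris pH7.5 buffer with MgCl2, Triton X-100; 1 h reaction at ambient temperature.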
PI5P4Ka inh = inhibitors of human PI5P4K alpha; P48426; 330,000 compounds, 1.2% hits; AID 652105; PI5P4Kalpha enzyme, ADP-Glo luminescence, 60 min; stronger effect = lower value; max response, %; active means max response of -50% or lower; inconclusive means between -30% and -50%; inactive means -30% or higher; further: value at the top dose of about 77 µM
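Human PI5P4Kalpha with substrate in 0.038 M HEPES pH 7.4, 0.28 mM EGTA, 0.1% CHAPS, 5% DMSO; reaction started with 5 microM ATP (final), 60 min at room temperature. ADP formed read by ADP-Glo luminescence.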
Six1-Eya2 blk = Six1/Eya2 interaction inhibition | Q15475+O00167 | AlphaScreen GST-Six1/His-Eya2 binding, biochemical; stronger effect = lower value | activity change, % (test concentration not listed) | 360,000 compounds, 0.56% hits | AID 651725
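AlphaScreen luminescence read after one hour at 37 °C in darkness. Pin-transferred compounds met GST-Six1 and His-Eya2 protein (5X stock 250 nM/500 nM) plus glutathione donor and Ni-chelate acceptor beads (5X, 50 ug/mL).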
Hits are given with their value; n = inactive; u = inconclusive; x = not tested or not shown; ! = a repeat was not active. Unless noted, no stated cut-off is given here; in the data, active means activity change below about -65%; inconclusive means mostly about -30% to -63%; inactive means weaker than that.

SMILES	CtBP-E1A blk	pAkt inh	PI4K2A inh	PI5P4Ka inh	Six1-Eya2 blk
O=C(CCl)N1N=C(c2cccs2)CC1c1ccco1 (stereo unspecified)	n	n	n	n	n
O=C(Nc1cccc2c1CCCC2)c1cc(C2CCCCN2C(=O)OCCF)on1 (stereo unspecified)	n	n	n	n	n
O=C(N/N=C/c1sc2ccccc2c1O)c1cccc2ccccc12	u	n	n	n	u
COc1ccc(/C=C\c2nc(O)c([N+](=O)[O-])c(=O)[nH]2)cc1O	n	n	n	-74	u
O=[N+]([O-])c1ccc(NN=Cc2ccc(O)cc2)nc1	n	n	n	n	n
Nc1ccc(C(=O)Nc2ccc3c(O)cc(S(=O)(=O)O)cc3c2)cc1	u	n	n	-52	u
Oc1ccccc1C=NCCN=Cc1ccccc1O	n	n	n	n	n
CC(C)c1ccc(NC(=O)c2ccc3oc(=O)c(S(=O)(=O)c4ccc(F)cc4)cc3c2)cc1	x	x	n	x	x
O=C(CSCc1ccccc1Br)Nc1ccccc1	n	n	n	n	n
O=C(OCc1cc(=O)n2nc(C3CC3)sc2n1)c1ccc(F)cc1	x	x	n	x	x
O=C1/C(=C/c2cccnc2)Sc2ccccc21	n	x	n	n	n
O=C1/C(=C\c2ccc(Cl)cc2)CCC1CNc1ccc(Cl)cc1 (stereo unspecified)	n	n	n	n	n
CCSS(=O)(=O)c1cccc2cccnc12	-90	n	n	-84	-91
Cc1cc(NC(=O)CN2C(=O)NC(C)(c3ccccc3)C2=O)no1 (stereo unspecified)	n	n	n	x	n
COc1ccc(N=C2S/C(=C\c3ccc(OC(C)C(=O)O)c(OC)c3)C(=O)N2CCc2c[nH]c3ccccc23)cc1 (stereo unspecified)	n	n	n	-54	n
Cc1cc(/C=N\NC(=O)CC(=O)NC2CCCCC2)c(C)n1-c1ccc(Cl)c(Cl)c1	n	x	n	x	n
O=C(Oc1c(Cl)cc(Cl)c2cccnc12)c1cccs1	-81.7	n	n	n	-67.1
Cc1cc(CNC(=O)CC2C(=O)NCCN2Cc2ccccc2C(F)(F)F)on1 (stereo unspecified)	n	n	n	n	n
O=C(COC(=O)C1CCN(S(=O)(=O)c2cc([N+](=O)[O-])ccc2Cl)CC1)Nc1ncc(Cl)cc1Cl	u	n	n	-50.2	n
COc1ccc(C(N)c2csc(Nc3ccc(C(=O)NCCCO)cn3)n2)cc1 (stereo unspecified)	-78.5	n	n	n	-75.6
O=C(CNS(=O)(=O)c1c(Cl)cccc1Cl)OCC(=O)c1ccc[nH]1	x	n	n	-50.8	n
Cc1cccc(NS(=O)(=O)c2ccc3c(c2)CCN3C(=O)CCC(=O)O)c1C	x	x	n	x	x
O=C(N/N=C/c1ccco1)c1cccc(N2Cc3ccccc3C2)c1	n	n	n	-88	n
CCCNC(=O)Nc1nc(C(N)c2ccc(OC)cc2)cs1 (stereo unspecified)	u	n	n	n	-65.5
CCOC(=O)/C=C/C(=O)OCC(=O)NCc1ccccc1	x	n	n	n	n
SMILES	CtBP-E1A blk	pAkt inh	PI4K2A inh	PI5P4Ka inh	Six1-Eya2 blk
Cc1cc(O)c(Sc2ncn[nH]2)cc1NS(=O)(=O)c1ccc(Cl)cc1	n	n	n	n	n
Cc1cccc(Nc2nnc(SCc3cn4ccsc4n3)s2)c1	n	n	n	n	n
CN1CCc2cccc3c2[C@H]1Cc1ccc(O)c(O)c1-3	n	n	n	-56!	n
O=C(N/N=C/c1ccc(O)cc1)c1cccc(C(F)(F)F)c1	n	n	n	n	n
CC(=O)Cc1nsc(NC(=O)c2cc(-c3ccc(Cl)c(Cl)c3)oc2C)n1	n	n	n	n	n
COc1cccc(/C=N/Nc2ncnc3scc(-c4ccccc4)c23)c1O	n	n	n	n	-93
CCn1c(Cc2ccccc2)nnc1SCC(=O)N1CCCCC1	n	-105.6%	n	n	n
Cc1ccccc1NC(=O)CSc1nn2c(=O)c(C)nnc2s1	-92	n	n	n	-84
COc1ccccc1C(=O)NC(=O)CSc1nnc(N)s1	n	n	n	-59.6	n
CC(C)CNC(=O)c1cccc(NC(=O)COc2cccc([N+](=O)[O-])c2)c1	n	n	n	n	n
Cc1ccc2nc(N3C(=O)C(O)=C(C(=O)c4ccc(C)o4)C3c3cccc(O)c3)sc2c1 (stereo unspecified)	n	n	n	-58.3	n
Cc1cccc(NC(=O)CSc2ccc(-c3ccccn3)nn2)c1C	-75.4	n	n	n	-86.9
Cc1ccccc1NC(=O)CSc1nc(N)c(C#N)c(-c2cccs2)c1C#N	n	-101%	n	n	n
Cc1cc(O)c(C(=O)/C=C/c2ccc(Cl)cc2)c(=O)o1	n	n	n	-69	n
COc1ccc(C(=O)N/N=C/c2sc3ccccc3c2O)cc1	-65	n	n	n	-74
Cc1c(C(=O)O)c(=O)n(-c2ccccc2)n1-c1ccccc1	x	n	n	n	n
O=C(CCl)N1N=C(c2ccco2)CC1c1ccco1 (stereo unspecified)	n	n	n	-70	u
Cn1c(=O)c2c(C(=O)O)cc(-c3ccccc3)nc2n(Cc2ccccc2)c1=O	n	n	n	n	n
COc1ccc(C(=O)N/N=C/c2c(C)[nH]c(=O)[nH]c2=O)cc1	-85.9	n	n	n	u
Oc1ccc2c(c1)OCC1(O)Cc3cc(O)c(O)cc3C21 (stereo unspecified)	n	n	n	-88	n
CCCc1cc2c(cc1NC(=O)c1ccccc1F)OCO2	n	n	n	n	n
S=c1[nH]nc(NC2CCCCC2)s1	n	n	n	-70	n
COc1ccc(Cc2nnc(SCC(=O)NCCc3ccccc3)o2)cc1	n	n	n	n	n
Nc1c(C(=O)NCC2CCCO2)sc2nc3c(c(-c4ccco4)c12)CC/C3=C\c1ccco1 (stereo unspecified)	n	n	-76	-100	u
COc1ccccc1/C=C/C=N/n1c(COc2ccccc2)n[nH]c1=S	n	n	n	n	n
SMILES	CtBP-E1A blk	pAkt inh	PI4K2A inh	PI5P4Ka inh	Six1-Eya2 blk
CC(C)Oc1ccc2ccccc2c1CNC[C@H]1O[C@@H](n2cnc(C(N)=O)n2)[C@H](O)[C@@H]1O	n	n	n	n	n
Cc1n[nH]c2c([N+](=O)[O-])c(=O)[nH]c(=O)n12	n	n	n	-67.1	n
O=C(/C=C/c1ccccc1Cl)NC1CCS(=O)(=O)C1 (stereo unspecified)	n	n	n	-69	n
Cn1c(=S)n(C)c2ccccc21	x	n	n	n	n
COc1cc(N)c2ncccc2c1Br	n	n	-52	n	n
COc1ccc(CC(N)c2csc(Nc3cc(NCc4ccco4)ncn3)n2)cc1 (stereo unspecified)	-74	n	n	n	-65
O=S(=O)(NCCc1ccccc1)c1cccc(S(=O)(=O)N2CCOCC2)c1	n	n	n	n	n
O=CN/N=C/c1c(O)ccc2ccccc12	x	n	n	n	-91
COC(=O)CCCNC(=O)c1ccc2[nH]c(C)c(C)c2c1	n	n	n	n	n
CCOC(=O)C1=C(C)Nc2nc(SCC)nn2C1c1ccc(OC)cc1 (stereo unspecified)	n	n	n	n	n

From PubChem BioAssay
